# Rows were chosen to be rich in hits. Some 3.3% of all compounds tested hit in one or more screens of this group.
# Fh CTSL1 inh: counter-screen for PFM18AAP inhibitors: inhibitors of F. hepatica cathepsin L1; recombinant F. hepatica cathepsin L1, Z-Leu-Arg-MCA fluorescence; inhibition, % at 5.96 µM; actives 0.49% (n = 300,000); AID 1906;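 active = inhibition above the mean of all tested compounds plus 3 SD, set per screening campaign, cut at about 17% in these data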;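 note: 0% = plate median of test compound wells and 100% = 1 µM Z-Phe-Ala-diazomethylketone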
# NRP1-CendR mod: alters CendR peptide binding to human NRP-1 | O14786 | FAM-RPARPAR peptide binding to NRP-1, fluorescence polarization | inhibition, % at 25 µM | actives 0.85% (n = 360,000);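 active = inhibition or corrected inhibition above about 18%, plus a signal ratio from 0.5 to 1.5, limit read from the data, passing the limit was not always enough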
# PHOSPHO1 block: PHOSPHO1 (human) inhibition; recombinant PHOSPHO1, absorbance phosphatase assay; inhibition, % at 13.3 µM; actives 1.1% (n = 290,000); AID 1565; in the data active = inhibition above about 60%
# Rpn11 block: blocks the human proteasome subunit Rpn11. O00487. human 26S proteasome, Ub4-pepOG fluorescence polarization; 20S core pre-blocked with epoxomicin. inhibition, % at 20 µM. actives 0.59% (n = 360,000). AID 588493;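 active = inhibition at 20 µM, scaled to each plate's controls, above about 33%, limit read from the data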
# HNF4A DNA FP: change in binding of human HNF4 alpha to DNA. P41235. HNF4a-FITC DNA binding, fluorescence polarization, 1 h. activity change, % at 10 µM. actives 0.3% (n = 360,000); in the data active = activity change above about 30%, passing the limit was not always enough
# TPT1 inhibitor: blocks Candida albicans tRNA 2'-phosphotransferase; recombinant caTPT1, FP RNA substrate dephosphorylation; inhibition, % at 5 µM; actives 0.81% (n = 300,000);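 active = inhibition above the mean of all tested compounds plus 3 SD, set per screening campaign, cut at about 24% in these data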;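 note: plate controls were DMSO alone for no effect and ferristatin control at 100 nM for full effect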
# Rpn11 confirm: confirmation of human proteasome Rpn11 inhibitors. shares compounds with Rpn11 block. purified human 26S proteasome, Ub4-pepOG fluorescence polarization; proteasome pretreated with epoxomicin. inhibition, % at 20 µM. actives 29% (n = 1,900)
# MMP-2 counter: blocks human MMP-2, flagging nonselective RPN11 hits; shares compounds with Rpn11 block; recombinant MMP-2, FRET peptide cleavage fluorescence; inhibition, % at 20 µM; actives 4% (n = 1,900);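 note: human MMP-2 activated beforehand with APMA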
# Thrombin inh: blocks bovine thrombin, flagging nonselective RPN11 hits; shares compounds with Rpn11 block; actives 13% (n = 1,900); bovine thrombin cleavage of Ub4-pepOG, fluorescence polarization; inhibition, % at 20 µM;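 active = mean inhibition at least 40% at 20 µM, or signal 3 deviations below plate average, so some actives read negative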;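 note: plate controls were thrombin with DMSO for no effect and buffer wells lacking thrombin for full effect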
# * marks the source's active call; other numbers are inactive results; · = not tested or not shown. Cut-off read from the data, not from the text of the source, unless noted: active = inhibition above about 40%; inactive = the rest.
SMILES,Fh CTSL1 inh,NRP1-CendR mod,PHOSPHO1 block,Rpn11 block,HNF4A DNA FP,TPT1 inhibitor,Rpn11 confirm,MMP-2 counter,Thrombin inh
CC(C)NC(=O)CCn1c(=S)oc2ccccc21,7,4,-3,0,-3,0,·,·,·
COCCNC(=O)Cn1cc(/C=C(\C#N)C(=O)NC2CCCC2)c2ccccc21,1,6,-2,4,-1,-1,·,·,·
CC(NC(=O)c1ccc(Cl)c(Cl)c1)c1ccc(-c2ccccc2)cc1 (centres undefined),-2,0,20,0,3,-5,·,·,·
CCN1/C(=C/c2cccc[n+]2C)Sc2ccc(OC)cc21,1,-2,-24,13,2,1,·,·,·
CN(C)S(=O)(=O)c1ccc(C(=O)NCc2nc3ccccc3s2)cc1,0,-2,28,34*,-29,2,5,-13,-13
O=c1c2c(nc3cc(-c4ccccc4Cl)[nH]n13)CCS2,2,-74,6,56*,-5,-1,12,0,10
CC(=O)Nc1ccc(-c2ccnc3c2CC(C(=O)Nc2cccc(OC(F)(F)F)c2)O3)cc1 (centres undefined),·,-13,·,4,1,·,·,·,·
Cc1ccccc1CC(=O)Nc1ccc(C(=O)N2CCCC2)cc1,-4,-1,·,39*,13,-5,3,-28,-12
Cn1c(=O)c2cc(NC(=O)Nc3cccnc3)ccc2n1Cc1ccc(Cl)cc1,·,-62,·,46*,16,·,14,-17,4
CCCCNC(=O)Cn1cnc([N+](=O)[O-])n1,-2,9,50,0,4,0,·,·,·
CC(=O)C1=C(O)C(=CC=Cc2ccccc2)OC1=O,·,-92,·,41*,60*,·,43*,-17,26
O=C(Nc1ccc(Oc2ncnc3cc(Cl)ccc23)nc1)c1cccs1,-5,-14,37,50*,9,9,5,-2,-2
C=CCn1c(=NC(=O)c2cc(Cl)sc2Cl)sc2cc(S(N)(=O)=O)ccc21,-1,-31,-5,22,12,12,·,·,·
COc1cc(/C=N/OCC(=O)Nc2cc(C)cc(C)c2)ccc1OCc1ccc(Cl)cc1,5,-18,-13,42*,7,4,29,-29,-1
COc1ccc2c(c1)C1=NN(/C(C)=C/C(C)=O)C(c3cccc(F)c3)C1CC2 (centres undefined),-2,-10,-6,59*,29,15,15,0,8
CC(=O)C1=C(C)NC(SCc2cccc([N+](=O)[O-])c2)=C(C#N)C1c1ccco1 (centres undefined),-2,-6,44,-6,3,-5,·,·,·
CCn1cc(S(=O)(=O)CC(=O)Nc2ccc(OC)cc2)c2ccccc21,-1,-4,-6,1,3,-1,·,·,·
Cc1ccc(-c2csc(Nc3ccc(S(N)(=O)=O)cc3)n2)o1,0,-42,27,46*,18,14,0,-1,-6
N#Cc1cc(C(=O)c2cc(Br)ccc2O)cn(Cc2ccccc2)c1=O,1,-32,9,50*,18,16,13,0,18
Cc1ccc(S(=O)(=O)NNc2ccccc2)cc1,6,0,27,-21,-2,-4,·,·,·
CSc1nc(-c2ccco2)cc(C(F)(F)F)c1C#N,2,8,-4,134*,21,0,-2,-29,5
N=c1c(S(=O)(=O)c2ccccc2)cc2c(=O)n3ccccc3nc2n1C1CCCC1,-6,-21,14,78*,12,6,-13,-44,-13
CCOc1cccc2sc(NC(=O)c3ccc(Br)s3)nc12,3,-16,-5,54*,2,-1,-1,8,-4
Cc1cccn2c(=O)c3cc(C(N)=S)c(=N)n(CCCN4CCOCC4)c3nc12,5,19,9,51*,9,-4,4,49*,-3
O=C(N/N=C/c1ccncc1)c1ccc(NC(=O)c2ccc(Cl)cc2)cc1,-2,-21,15,45*,6,1,17,-6,2
SMILES,Fh CTSL1 inh,NRP1-CendR mod,PHOSPHO1 block,Rpn11 block,HNF4A DNA FP,TPT1 inhibitor,Rpn11 confirm,MMP-2 counter,Thrombin inh
Cc1ccc(S(=O)(=O)N2CCOCC2)cc1NC(=O)COC(=O)CCOc1ccc(C(C)(C)C)cc1,0,14,·,-3,-3,0,·,·,·
COc1ccc(-n2c(=O)/c(=C\c3cccs3)s/c2=C(/C#N)C(=O)NCCN2CCOCC2)cc1,7,-177,33,105*,4,22,38,15,44*
CC1CCCN(c2ccc([N+](=O)[O-])s2)C1 (centres undefined),·,-61,11,53*,26,·,39,-38,30
CCc1ccc(NC(=O)C2CCN(S(=O)(=O)c3ccc4c(c3)NC(=O)C(C)S4)CC2)cc1 (centres undefined),1,-29,59,69*,18,6,87*,25,33
CCN(CC)c1ccc(/C=N/N(c2ccccc2)c2ccccc2)c(O)c1,-5,-25,-4,10,6,3,·,·,·
CCn1c2ccccc2c2cc(/C=N/NC(=O)c3cccc(C)c3)ccc21,3,5,5,147*,7,0,2,4,-12
CSc1ccc(/C=C2\C(=N)N3N=C(CC(=O)N4CCOCC4)SC3=NC2=O)cc1,-4,-32,31,2,3,5,·,·,·
CN1C(=O)/C(=C/c2ccc(OCc3ccc(F)cc3)cc2)N(C)C1=S,0,-14,9,4,1,-2,·,·,·
Cc1nc(N2CCCCC2)nc(N2CCCCC2)c1C=O,0,-20,44,58*,10,11,25,-61,-4
Cc1cc(=O)n2[nH]c(-c3ccsc3-n3c(C)ccc3C)cc2n1,-3,-50,33,39*,-10,15,-7,-6,12
O=C(Nc1ccc(F)cc1)Nc1ccc(Oc2ncnc3cc(Cl)ccc23)nc1,-1,6,27,11,4,-2,·,·,·
CCOC(=O)C1=C(C)N(c2ccccc2)C(=O)/C1=C\c1cccs1,1,-5,12,4,1,2,·,·,·
O=C(Nc1nnc(SCc2ccc(F)cc2)s1)C1=COCCO1,·,-2,·,1,5,·,·,·,·
Cn1c(N)c(C(=O)COC(=O)c2cc(C3CC3)nc3ccccc23)c(=O)n(Cc2ccccc2)c1=O,-2,-9,13,41*,20,16,29,-15,6
Cc1cc(C)n2cc(CSCc3ccccc3)nc2n1,5,10,-1,-1,-1,-2,·,·,·
